Inconclusive results are not listed. The source holds several records for some structures; these can differ, active in one and inactive in another. Calls of active or inactive are those of the source. The calls were made as follows: active = hit-call score of the fitted dose curve at least 0.9, where 1 is the maximum; inconclusive = response in the unintended direction; inactive = score below 0.9.
Experiment: TOX21_p53_BLA_p5_viability: Viability Assessment in the Tox21 HCT-116 p53 Agonism Beta-lactamase Assay, Phase 5 (AID 2283600)
Source text: TOX21_p53_BLA_p5 is a cell-based, single-readout assay that uses HCT116, a human intestinal cell line, […] in a 1536-well plate.TOX21_p53_BLA_p5_viability is an assay readout measuring cellular ATP content and detected with CellTiter-Glo Luciferase-coupled ATP quantitation.TOX21_p53_BLA_p5_viability used a type of viability reporter where loss-of-signal activity can be used to understand changes in the cell viability. Furthermore, this assay endpoint can be referred to as a secondary readout, because this assay has produced multiple assay endpoints where this one serves a viability function. To generalize the intended target to other relatable targets, this assay endpoint is annotated to the cell cycle intended target family, where the subfamily is cytotoxicity.
Thawing Method: Place 14 mL of pre-warmed thaw medium into a 15 mL of conical tub. Remove the vial of cells to be thawed from liquid nitrogen and thaw rapidly by placing at 37C in a water bath with gentle agitation for 1-2 minutes. Decontaminate the vial by wiping with 70% ethanol before opening in a biological safety cabinet. Transfer the vial contents drop-wise into 14 mL of thaw medium in a sterile 15-mL conical tub. Centrifuge cells at 900 rpm for 4 minutes and resuspend in thaw medium. Transfer contents to the T75 tissue culture flask containing Thaw Medium and place flask in a humidified 37C/5% CO2 incubator. Switch to growth medium at first passage.Propagation Method: Aspirate medium, rinse once in DPBS, add 0.25% Trypsin/EDTA and swirl to coat the cell evenly. Add an equal volume of Growth Medium to inactivate Trypsin after 2-3 minutes incubation at 37C. Centrifuge cells at 900 rpm for 4 minutes and resuspend in growth medium. Cell should be passage or fed at least twice a week.Assay Protocol: Harvest cells from culture in growth medium and resuspend in assay medium. 2.2 Dispense 4000 cells/5 uL/well into 1536-well black/clear bottom plates using a Multidrop dispenser. After the cells were incubated at 37C for 5 hours, 23 nL of compounds dissolved in DMSO were transferred to the assay plate by a PinTool resulting in a 217-fold dilution. Incubate the plates for 16 hours at 37C, 5% CO2. Add 1 uL of 6X LiveBLAzer FRET B/G (CCF4-AM) Substrate Mixture to each well using a BioRAPTR dispenser and incubate the plates at room temperature for 2 hours. Measure fluorescence intensity at 460 and 530 nm emission and 405 nm excitation by an Envision detector. Data is expressed as the ratio of 460nm/530nm emissions. Add 4 uL of Cell-titer Glo to each well using BioRAPTR and incubate the plates at room temperature for […]. For cell viability readout that measures cytotoxicity, 4 ul/well of CellTiter-Glo reagent was added into the assay plates using a Flying Reagent Dispenser. After 30 min incubation at room temperature, the luminescence intensity in the plates was measured using a ViewLux plate reader.

| Compound | outcome | AC50 |
| --- | --- | --- |
| CN(C)C(=S)SSC(=S)N(C)C | inactive |  |
| COc1nc(C)nc(NC(=O)NS(=O)(=O)c2ccccc2Cl)n1 | inactive |  |
| Oc1ccccc1-c1ccccc1 | inactive |  |
| O=C(Nc1ccccc1)Nc1ccnc(Cl)c1 | inactive |  |
| O=C(O)COc1nc(Cl)c(Cl)cc1Cl | inactive |  |
| CCOP(=S)(OCC)SCn1c(=O)oc2cc(Cl)ccc21 | inactive |  |
| Cc1cc(Cl)ccc1OCC(=O)O | inactive |  |
| N#CC(CCc1ccc(Cl)cc1)(Cn1cncn1)c1ccccc1 (stereo not given) | inactive |  |
| CC(Oc1ccc(Cl)cc1Cl)C(=O)O (stereo not given) | inactive |  |
| CCCC1COC(Cn2cncn2)(c2ccc(Cl)cc2Cl)O1 (stereo not given) | inactive |  |
| CCc1nn(C)c(C(=O)NCc2ccc(C(C)(C)C)cc2)c1Cl |  | 46.1 µM (active) |
| CCON=C(CC)C1=C(O)CC(c2c(C)cc(C)cc2C)CC1=O (stereo not given) | inactive |  |
| CCOC(=O)C(Cl)Cc1cc(-n2nc(C)n(C(F)F)c2=O)c(F)cc1Cl (stereo not given) | inactive |  |
| C=CCC1=C(C)C(OC(=O)C2C(C=C(C)C)C2(C)C)CC1=O (stereo not given) | inactive |  |
| CON(C)C(=O)Nc1ccc(Cl)c(Cl)c1 | inactive |  |
| CC(C)(C)c1ccc(CSc2cnn(C(C)(C)C)c(=O)c2Cl)cc1 | inactive |  |
| CS/C(C)=N/OC(=O)N(C)SN(C)C(=O)O/N=C(\C)SC | inactive |  |
| COc1ccc(C(c2ccc(OC)cc2)C(Cl)(Cl)Cl)cc1 | inactive |  |
| CCOc1cc(Oc2ccc(C(F)(F)F)cc2Cl)ccc1[N+](=O)[O-] | inactive |  |
| CCOC(=O)CC(SP(=S)(OC)OC)C(=O)OCC (stereo not given) | inactive |  |

| Compound | outcome | AC50 |
| --- | --- | --- |
| COC(=O)C=C(C)OP(=O)(OC)OC | inactive |  |
| CC1=C(C(=O)Nc2ccccc2)SCCO1 | inactive |  |
| C=CCC1=C(C)[C@@H](OC(=O)[C@@H]2[C@@H](C=C(C)C)C2(C)C)CC1=O | inactive |  |
| C=CC1(C)OC(=O)N(c2cc(Cl)cc(Cl)c2)C1=O (stereo not given) | inactive |  |
| CO/C=C(/C(=O)OC)c1ccccc1Oc1cc(Oc2ccccc2C#N)ncn1 | inactive |  |
| COC(=O)c1ccccc1C(=O)OC | inactive |  |
| CCNc1nc(Cl)nc(NCC)n1 | inactive |  |
| C#CCOS(=O)OC1CCCCC1Oc1ccc(C(C)(C)C)cc1 (stereo not given) | inactive |  |
| Cc1ccc(-c2c(Cl)nc(C#N)n2S(=O)(=O)N(C)C)cc1 | inactive |  |
| COc1cnc(OC)n2nc(NS(=O)(=O)c3c(OCC(F)F)cccc3C(F)(F)F)nc12 | inactive |  |
| OC(c1ccc(Cl)cc1)(c1cncnc1)c1ccccc1Cl (stereo not given) | inactive |  |
| Cc1c(F)c(F)c(COC(=O)C2C(/C=C(\Cl)C(F)(F)F)C2(C)C)c(F)c1F (stereo not given) | inactive |  |
| O=C(O)c1nc(Cl)ccc1Cl | inactive |  |
| CC1COC(Cn2cncn2)(c2ccc(Oc3ccc(Cl)cc3)cc2Cl)O1 (stereo not given) | inactive |  |
| COC(=O)N(OC)c1ccccc1COc1ccn(-c2ccc(Cl)cc2)n1 | inactive |  |
| Fc1ccc(Oc2ccnc3cc(Cl)cc(Cl)c23)cc1 | inactive |  |
| COP(N)(=O)SC (stereo not given) | inactive |  |
| CC(C)Oc1cc(-n2nc(C(C)(C)C)oc2=O)c(Cl)cc1Cl |  | 28.5 µM (active) |
| CCCCNC(=O)OCC#CI | inactive |  |
| CNC(=O)ON=CC(C)(C)SC | inactive |  |
